From PubChem
Shown are actives, neighbours in structure and some others; about 21% of the full set was active somewhere.
Pf growth 48h: inhibits P. falciparum growth in the first generation, 48 h; P. falciparum luciferase growth in erythrocytes, 48 h; Potency, µM (top dose mostly 28.7 µM), hits mostly inhibitors; hit rate 5.9% among 310,000; AID 504832; active means well fitted inhibition curve with a large enough effect; inconclusive means small, poorly fitted or top-dose-only effect, or another doubt; inactive means no such curve, though single readings can be large or run the other way
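Cell-based growth assay: transgenic P. falciparum expressing firefly luciferase, cultured in red cells within RPMI 1640 containing 0.5% w/v Albumax, 24 mM bicarbonate and gentamycin. A drop in luciferase activity indicates inhibition.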
Shiga toxin inh: Shiga toxin inhibition; Vero cells, Shiga toxin protein synthesis inhibition reporter; inhibition, % at 38.7 µM; hit rate 9.2% among 290,000; AID 2315; in the data active means inhibition mostly above about 28%, no sharp cut-off; inactive means mostly below about 43%
NS1 inh: influenza NS1 inhibition. hit rate 0.4% among 270,000. Potency, µM (top dose mostly 46.1 µM). AID 2326; further: actives are rising curves; nearly all actives have a fitted effect of over 50% in size
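Compounds were scored for reversing the slow growth caused by influenza A NS1 in S. cerevisiae, measured by optical density at 600 nm. Assay medium contained 2% galactose at pH 6.0; NS1-free yeast of the same strain were the positive control.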
SARS PLpro yeast: SARS-CoV PLP inhibition in yeast | S. cerevisiae expressing SARS-CoV PLpro, growth rescue | Potency, µM (titrated, usually from 32.9 µM), actives largely listed as activators | hit rate 0.19% among 330,000; further: nearly all actives have a fitted effect of over 55% in size
Pf growth 96h: P. falciparum growth inhibition at 96 hours; Potency, µM (series often up to 28.7 µM), hits mostly inhibitors; hit rate 6.9% among 320,000; P. falciparum luciferase reporter growth, 96 h; active means well fitted inhibition curve with a large enough effect; inconclusive means small, poorly fitted or top-dose-only effect, or another doubt; inactive means no such curve, though single readings can be large or run the other way
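Two parasite generations (96 h, 37 C, 5% CO2) of compound exposure in infected erythrocytes (0.05% parasitemia, 2% hematocrit). Luciferase-reporter P. falciparum; decreased luminescence indicates inhibited growth, aimed at apicoplast-acting delayed death.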
Cycloheximide cs: affects cycloheximide protein synthesis inhibition readout, counter-screen | cell reporter, cycloheximide protein synthesis inhibition counterscreen | max response, % | hit rate 12% among 300,000 | AID 2314; in the data active means max response mostly above about 13%, no sharp cut-off; inactive means mostly below about 14%; further: read at 38.3 µM for the half of the compounds with a filed dose
Large screens that a line does not name were inactive. Unless noted, the call rests on the fitted dose curve.

CC(C)c1ccc(N2C(=O)CC(Sc3ncccn3)C2=O)cc1 (stereo not drawn)	Pf growth 96h 2.1µM
Cc1cc(Nc2ccccc2)nc(NCc2ccccc2)n1	Pf growth 48h 0.59µM, Pf growth 96h inconclusive
CCOC(=O)CC(=O)N/N=C/c1c(N)n(C)c(=O)n(C)c1=O	Pf growth 96h inconclusive (no result: NS1 inh)
COc1ccc(S(=O)(=O)N2CCc3ccccc32)cc1C(=O)NCc1ccco1	Pf growth 48h 13.1µM, Pf growth 96h inconclusive (no result: Shiga toxin inh, NS1 inh, Cycloheximide cs)
NC1=Nc2cccc3cccc1c23	Pf growth 48h inconclusive, Pf growth 96h inconclusive
COC(=O)c1ccccc1S(=O)(=O)N1CCC(C(=O)NC2CCCCC2)CC1	none (no result: Shiga toxin inh, NS1 inh, Cycloheximide cs)
Cc1ccc(-c2nc(-c3ccccn3)no2)cc1Cl	none (no result: Pf growth 96h)
COc1ccc(NC(=O)Nc2cc(C)ccc2OC)cc1	Cycloheximide cs 24.3
CCc1nnc(NC(=O)CCC(=O)Nc2ccc(OC)cc2OC)s1	NS1 inh inconclusive
O=C(COC(=O)C1CCC1)NCc1ccc(F)cc1	none (no result: Shiga toxin inh, NS1 inh, Cycloheximide cs)
Cc1cccc(OCC(=O)Nc2cc(C)on2)c1	Shiga toxin inh active, Pf growth 96h inconclusive, Cycloheximide cs 16
O=C(Nc1ccc(F)cc1)c1nc[nH]c1C(=O)O	none
COc1cc(/C=N/Nc2cccc3cccnc23)cc(OC)c1O	Pf growth 48h inconclusive, Shiga toxin inh 68.9, Cycloheximide cs 34.5 (no result: NS1 inh)
O=C(CN1C(=O)CCSc2ccccc21)Nc1ccc(F)cc1	Pf growth 96h inconclusive
Cc1cccc(N=C2NN=C(c3ccccc3F)CS2)c1C	Shiga toxin inh 51, Cycloheximide cs 34 (no result: NS1 inh)
Cc1ccc(-c2ocnc2C(=O)Nc2ccccc2NC(=O)c2ccccn2)cc1	Pf growth 48h 2.1µM
O=C(Nc1cc2c(cc1C(=O)O)OCCCO2)c1ccc(F)cc1F	Cycloheximide cs 16.9
O=C(Nc1ccccc1C(F)(F)F)N1CCCCCC1	Shiga toxin inh 34.7, Pf growth 96h inconclusive, Cycloheximide cs 9.6
COc1ccc2cc(C(C)=O)c(=O)oc2c1	none
O=C(O)c1ccc(CSc2nc3ccccc3o2)cc1	Pf growth 96h inconclusive
CC(=O)Nc1cc(NC(C)=O)cc(-c2nc3ccccc3[nH]2)c1	Pf growth 96h 10µM
COc1cc(NC(=O)c2cc(S(=O)(=O)N3CCCCC3)c[nH]2)cc(OC)c1	Pf growth 48h inconclusive, Pf growth 96h inconclusive
COc1ccc(-c2cc(C#N)nc(Cl)n2)cc1	none
Nc1c(C(=O)N2CCCC2)sc2nc3c(cc12)CCCCCC3	Shiga toxin inh 103, Cycloheximide cs 44 (no result: NS1 inh)
S=C(Nc1ccccc1)Nc1nccs1	Pf growth 48h inconclusive, Shiga toxin inh 99, Pf growth 96h 7.4µM, Cycloheximide cs 29
Cc1ccc(OCC(=O)c2cc(C)c(C)cc2C)c([N+](=O)[O-])n1	none (no result: Pf growth 48h)
C=C(C)C1Cc2cc3ccc(=O)oc3cc2O1 (stereo not drawn)	Pf growth 96h inconclusive, Cycloheximide cs 16
CCC(NC(=O)c1cc(COc2cncc(Cl)c2)on1)c1ccc(C)cc1 (stereo not drawn)	Pf growth 96h 5.22µM
CCOC(=O)C(NCc1ccc(F)cc1)(NC(=O)c1ccccc1)C(F)(F)F (stereo not drawn)	Pf growth 96h 10µM
COc1ccc2c(c1OC)C(=O)N1c3ccccc3C(=O)N(c3ccc(F)cc3)C21 (stereo not drawn)	Pf growth 48h inconclusive, Pf growth 96h inconclusive
Cc1cc(NC(=O)/C=C/c2ccc(F)cc2)n(-c2nc3ccccc3[nH]2)n1	Pf growth 48h inconclusive
